Results published in PubChem BioAssay (NCI).
About 79,000 compounds went through this panel and 15% of them were active in at least one assay; those are over-represented in the sample as a whole. The source made the active and inactive calls. Rule as the data show it: active = growth inhibition above about 70%; inactive = the rest.

Tests used:
[1] = NCI Yeast Anticancer Drug Screen. Data for the rad50 strain (AID 155);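 also: 0% = growth of vehicle-only cultures of the same strain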; details: S. cerevisiae rad50 strain growth inhibition, stronger effect = higher value
Summary of the method: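 Compounds were tested on a yeast strain with an engineered DNA damage repair alteration; the reported value is growth inhibition normalised to vehicle treatment.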

[2] = NCI Yeast Anticancer Drug Screen. Data for the mec2-1 strain (AID 157); details: S. cerevisiae mec2-1 strain, stronger effect = higher value
Summary of the method: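 Mutant yeast (mec2-1) grown with compound; growth inhibition relative to vehicle control reported.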

[3] = NCI Yeast Anticancer Drug Screen. Data for the sgs1 mgt1 strain (AID 161);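 also: 0% = growth of cultures given vehicle only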; details: S. cerevisiae sgs1 mgt1 strain, stronger effect = higher value
Summary of the method: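 Compounds are added to genetically altered yeast, and growth is compared with cultures given vehicle alone to give percent inhibition.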

[4] = NCI Yeast Anticancer Drug Screen. Data for the cln2 rad14 strain (AID 165);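 also: 0% = growth equal to vehicle treated cultures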; details: S. cerevisiae cln2 rad14 strain, stronger effect = higher value
Summary of the method: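 Readout is yeast growth inhibition versus vehicle-treated controls, using a strain with cln2 and rad14 alterations exposed to compound.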

[5] = NCI Yeast Anticancer Drug Screen. Data for the bub3 strain (AID 167); details: S. cerevisiae bub3 mutant strain, stronger effect = higher value
Summary of the method: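 Growth of a checkpoint-deficient yeast mutant is measured after compound exposure. Values represent inhibition relative to vehicle.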

[6] = NCI Yeast Anticancer Drug Screen. Data for the mlh1 rad18 strain (AID 175); details: S. cerevisiae mlh1 rad18 strain growth inhibition, stronger effect = higher value
Summary of the method: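 Genetically defined yeast (DNA repair-deficient) exposed to compounds; growth inhibition determined relative to vehicle.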

[7] = at 5.0 µM (retest, dose inferred, filed as 0.5)
[8] = at 50.0 µM (retest, dose inferred, filed as 5.0)

Measured: growth inhibition

CCOC(=O)c1ccc(O)c(C=O)c1
inactive: [1]; [7] -103% | [2]; [7] -29% | [3]; [7] -35% | [4]; [7] -28% | [5]; [7] -49% | [6]; [7] -83%
active: [1]; [8] 90% | [1]; at 50.0 µM 99.2% | [2]; [8] 98% | [2]; at 50.0 µM 99.6% | [3]; [8] 98% | [3]; at 50.0 µM 99.3% | [4]; [8] 98% | [4]; at 50.0 µM 99% | [5]; [8] 98% | [5]; at 50.0 µM 98.6% | [6]; [8] 98% | [6]; at 50.0 µM 99.5%

CC(=O)/C(=C\c1ccc(N(C)C)cc1)C(C)=[N+](C)C(=O)c1c(/[N+](C)=C(C)\C(=C\c2ccc(N(C)C)cc2)C(C)=O)ncn1C
active: [1]; at 50.0 µM 87.7% | [2]; [8] 70% | [3]; at 50.0 µM 77.3% | [6]; at 50.0 µM 85%
inactive: [1]; [7] 31% | [1]; [8] 47% | [2]; [7] 14% | [2]; at 50.0 µM 7.45% | [3]; [7] 47% | [3]; [8] 66% | [4]; [7] -5% | [4]; [8] 43% | [4]; at 50.0 µM 24.7% | [5]; [7] 10% | [5]; [8] 43% | [5]; at 50.0 µM 43.4% | [6]; [7] 49% | [6]; [8] 53%

Cc1cccc(/C=N/Nc2ccccn2)n1
inactive: [1]; [7] 22% | [1]; [8] 27% | [2]; [7] 17% | [2]; [8] 37% | [3]; [7] 20% | [3]; [8] 38% | [3]; at 50.0 µM 37.1% | [4]; [7] 17% | [4]; [8] 37% | [4]; at 50.0 µM 23.8% | [5]; [7] 15% | [5]; [8] 41% | [5]; at 50.0 µM 37.6% | [6]; [7] 21% | [6]; [8] 42%
active: [1]; at 50.0 µM 83% | [2]; at 50.0 µM 78.8% | [6]; at 50.0 µM 87.6%

C/C=C/c1cc2c(cc1O)CC[C@@H]1[C@@H]2CC[C@]2(C)[C@@H](O)CC[C@@H]12
inactive: [1]; [7] 25% | [2]; [7] 12% | [3]; [7] 11% | [4]; [7] 6% | [5]; [7] 22% | [6]; [7] 24%
active: [1]; [8] 97% | [1]; at 50.0 µM 89% | [2]; [8] 98% | [2]; at 50.0 µM 92% | [3]; [8] 97% | [3]; at 50.0 µM 90.7% | [4]; [8] 97% | [4]; at 50.0 µM 92.7% | [5]; [8] 99% | [5]; at 50.0 µM 91.3% | [6]; [8] 97% | [6]; at 50.0 µM 86.7%

Cc1c(O)/c(=C\O)c2nc3c(=O)ccc(C(=O)NCCN(C)C)c3[nH]c2c1=O
active: [1]; [8] 97% | [2]; [8] 70% | [2]; at 50.0 µM 98.2% | [3]; [8] 97% | [4]; [8] 94% | [4]; at 50.0 µM 98.2% | [5]; [8] 96% | [5]; at 50.0 µM 98.3% | [6]; [8] 96%
inactive: [1]; [7] 29% | [1]; at 50.0 µM 57.5% | [2]; [7] 14% | [3]; [7] 33% | [3]; at 50.0 µM 56% | [4]; [7] -10% | [5]; [7] 19% | [6]; [7] 34% | [6]; at 50.0 µM 45.1%

CN(C)C(=S)SN(C)C(=O)Nc1ccccc1
inactive: [1]; [7] -5% | [2]; [7] -7% | [3]; [7] -6% | [4]; [7] -13% | [4]; at 50.0 µM -9% | [5]; [7] -4% | [6]; [7] -3%
active: [1]; [8] 96% | [1]; at 50.0 µM 70.3% | [2]; [8] 96% | [2]; at 50.0 µM 73% | [3]; [8] 96% | [3]; at 50.0 µM 94% | [4]; [8] 95% | [5]; [8] 95% | [5]; at 50.0 µM 92.2% | [6]; [8] 96% | [6]; at 50.0 µM 86.1%

N#CC(C(=O)CCCC(=O)Nc1ccc(Cl)cc1)c1ccccc1Cl (stereo not given)
inactive: [1]; [7] 2% | [1]; [8] 0% | [2]; [7] -1% | [2]; [8] 6% | [3]; [7] 9% | [3]; [8] 4% | [4]; [7] -2% | [4]; [8] 1% | [5]; [7] 1% | [5]; [8] 30% | [6]; [7] -2% | [6]; [8] 4%
active: [1]; at 50.0 µM 96.8% | [2]; at 50.0 µM 98% | [3]; at 50.0 µM 99% | [4]; at 50.0 µM 93.9% | [5]; at 50.0 µM 99% | [6]; at 50.0 µM 96.7%

Nc1ncnc2nn(C3OC(CO)C(O)C3O)nc12 (stereo not given)
inactive: [1]; [7] 15% | [1]; [8] 20% | [1]; at 50.0 µM 29.1% | [2]; [7] 2% | [2]; [8] 6% | [2]; at 50.0 µM -26.2% | [3]; [7] -7% | [3]; [8] 6% | [3]; at 50.0 µM -22.1% | [4]; [7] -29% | [4]; [8] -18% | [4]; at 50.0 µM 33.1% | [5]; [7] 0% | [5]; [8] 1% | [5]; at 50.0 µM -70.4% | [6]; [7] 4% | [6]; [8] 0% | [6]; at 50.0 µM -4.75%

Clc1ccccc1N1CCN(c2c3c(nc4ccccc24)CCCCC3)CC1
active: [1]; [8] 89% | [1]; at 50.0 µM 93.3% | [2]; [8] 96% | [2]; at 50.0 µM 95.8% | [3]; [8] 96% | [3]; at 50.0 µM 94% | [4]; [8] 91% | [4]; at 50.0 µM 94.2% | [5]; [8] 92% | [5]; at 50.0 µM 93.2% | [6]; [8] 94% | [6]; at 50.0 µM 95.6%
inactive: [1]; [7] -4% | [2]; [7] 11% | [3]; [7] 38% | [4]; [7] -13% | [5]; [7] -10% | [6]; [7] 42%

O=C1C=CC(=O)N1c1ccc(Cl)cc1
inactive: [4]; [7] 54%
active: [1]; [7] 79% | [1]; [8] 97% | [1]; at 50.0 µM 91.6% | [2]; [7] 79% | [2]; [8] 99% | [2]; at 50.0 µM 93.1% | [3]; [7] 95% | [3]; [8] 100% | [3]; at 50.0 µM 92.8% | [4]; [8] 101% | [4]; at 50.0 µM 84.8% | [5]; [7] 101% | [5]; [8] 100% | [5]; at 50.0 µM 92.1% | [6]; [7] 80% | [6]; [8] 99% | [6]; at 50.0 µM 92%
